Among the test systems are NCI-H23 lung; NCI-H226 lung; NCI-H322M lung; HOP-62 NSCLC; NCI-H460 lung; NCI-H522 lung; A549/ATCC NSCLC; 786-0 renal; COLO 205 colon; DU-145 prostate; K-562 leukemia; MALME-3M melanoma; MDA-MB-231 breast; RXF 393 renal; SF-268 CNS; SF-295 CNS; SF-539 CNS; UACC-257 melanoma; M14 melanoma; HCT-15 colon.
What all share (test): NCI-60 one-dose screen, 48 h (100 = growth as untreated, 0 = no growth, -100 = all killed)
Conditions in all cases: 10 µM

Structures are written as SMILES. About 83,000 compounds went through this panel and 20% of them were active in at least one assay; those are over-represented in the sample as a whole.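 Cell lines were cultured in 96-well plates, exposed to a single compound concentration, and assessed for percent growth 48 hours later.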 Unmarked numbers belong to inactive results. The source made the active and inactive calls. Rule for the calls: active = growth percent below 10; inactive = the rest.

Consider `Cc1ccc(-c2n[nH]c(=O)c3noc(-c4ccc(C)cc4)c23)cc1`, for which the growth is 61.8% in the test with NCI-H23 lung; 80.9% in the test with NCI-H226 lung; 49.5% with NCI-H322M lung; 29.2% in the test with HOP-62 NSCLC; 17.3% with NCI-H460 lung; 16.4% with NCI-H522 lung. Further, the growth was 36.8% in the test with A549/ATCC NSCLC; 48.4% with 786-0 renal; -25.1% (active) in the test with COLO 205 colon; 25.2% in the test on DU-145 prostate; 13.2% in the test on K-562 leukemia; 26.4% with MALME-3M melanoma. Besides, the growth in the test on MDA-MB-231 breast was 58.1%; with RXF 393 renal, 38%; with SF-268 CNS, 53.5%; with SF-295 CNS, 49.3%; in the test on SF-539 CNS it was 3% (active); with UACC-257 melanoma it was 55.9%. For the same compound, the growth in the test with M14 melanoma is 28.8%; in the test with HCT-15 colon, 33.1%.
Turning to `C(CCCC1=NCCO1)CCCC1=NCCO1`, the growth in the test on NCI-H23 lung is 97.2%; in the test on NCI-H226 lung, 95.8%; in the test with NCI-H322M lung, 118%; with HOP-62 NSCLC, 107%; in the test with NCI-H460 lung it was 104%; in the test with NCI-H522 lung, 103%. The growth was 101% in the test with A549/ATCC NSCLC; 99.1% with 786-0 renal; 99.5% in the test with COLO 205 colon; 108% with DU-145 prostate; 110% in the test with K-562 leukemia; 106% in the test on MALME-3M melanoma. Besides, the growth with MDA-MB-231 breast was 104%; with RXF 393 renal, 95.6%; in the test on SF-268 CNS it was 104%; with SF-295 CNS, 101%; in the test on SF-539 CNS it was 101%; in the test with UACC-257 melanoma, 104%. Besides, the figures for the growth with M14 melanoma and in the test with HCT-15 colon were 109% and 99.3%, respectively.
As to `O=C(Nc1cccc(-n2cc(-c3ccncc3)c(-c3cc(O)cc(Cl)c3)n2)c1)c1cc(C(F)(F)F)cc(C(F)(F)F)c1`, the growth with NCI-H23 lung was 42.7%; with NCI-H226 lung it was 96%; in the test with NCI-H322M lung, 74.1%; with HOP-62 NSCLC, 58.3%; in the test on NCI-H460 lung it was 19.9%; in the test with NCI-H522 lung, 17.8%. Further, the growth was 27.3% with A549/ATCC NSCLC; 55.1% in the test with 786-0 renal; 38.7% with COLO 205 colon; 62.1% with DU-145 prostate; 20.4% in the test on K-562 leukemia; 61.7% with MALME-3M melanoma. The growth in the test with MDA-MB-231 breast is -34.6% (active); in the test with RXF 393 renal, -10.3% (active); in the test with SF-268 CNS it was 69.4%; with SF-295 CNS it was 15%; in the test with SF-539 CNS, 75.5%; with UACC-257 melanoma, 71%. Further, the values for the growth in the test on M14 melanoma and with HCT-15 colon were 24.5% and 30.1%, respectively.
Turning to `Nc1ncnc2[nH]c(=O)[nH]c12`, the growth with NCI-H23 lung was 103%; with NCI-H226 lung, 87.7%; in the test with NCI-H322M lung it was 103%; in the test with HOP-62 NSCLC it was 97.9%; in the test on NCI-H460 lung it was 95.5%; in the test on NCI-H522 lung it was 105%. The growth in the test on A549/ATCC NSCLC was 118%; in the test on 786-0 renal, 102%; in the test with COLO 205 colon, 132%; in the test on DU-145 prostate it was 99.5%; in the test on K-562 leukemia, 46.5%; with MALME-3M melanoma, 104%. The growth in the test on MDA-MB-231 breast was 91.4%; in the test with RXF 393 renal, 22.1%; in the test with SF-268 CNS, 89%; in the test on SF-295 CNS it was 85.1%; in the test with SF-539 CNS, 87%; in the test with UACC-257 melanoma it was 103%. In addition, the growth is 94.6% in the test on M14 melanoma and 96.3% in the test on HCT-15 colon.
As to `COc1ccc(/C=C/C(C)=N/OCC(=O)O)cc1`, the growth in the test with NCI-H23 lung was 103%; with NCI-H226 lung it was 99.6%; in the test with NCI-H322M lung it was 106%; with HOP-62 NSCLC, 105%; in the test on NCI-H460 lung, 108%; in the test on NCI-H522 lung, 92.8%. Besides, the growth in the test with A549/ATCC NSCLC is 102%; in the test on 786-0 renal, 98.1%; in the test with COLO 205 colon, 98.9%; with DU-145 prostate it was 104%; in the test with K-562 leukemia, 99.9%; in the test with MALME-3M melanoma, 96.7%. Moreover, the growth in the test with MDA-MB-231 breast was 120%; in the test with RXF 393 renal, 101%; with SF-268 CNS, 107%; in the test on SF-295 CNS, 100%; in the test with SF-539 CNS it was 101%; with UACC-257 melanoma, 112%. Also, the values for the growth in the test on M14 melanoma and in the test with HCT-15 colon were 100% and 102%, respectively.
For the compound `Cc1nc2c(c(=O)[nH]1)OCN(Cc1ccccc1)C2`, the growth with NCI-H23 lung was 100%; in the test with NCI-H226 lung it was 103%; in the test on NCI-H322M lung, 105%; in the test on HOP-62 NSCLC, 107%; in the test on NCI-H460 lung, 110%; with NCI-H522 lung, 111%. The growth in the test on A549/ATCC NSCLC is 112%; with 786-0 renal it was 101%; in the test on COLO 205 colon, 112%; in the test on DU-145 prostate, 108%; in the test on K-562 leukemia, 88%; with MALME-3M melanoma it was 87%. Also, the growth with MDA-MB-231 breast was 107%; in the test with RXF 393 renal, 118%; with SF-268 CNS, 103%; in the test with SF-295 CNS it was 107%; in the test with SF-539 CNS, 109%; with UACC-257 melanoma, 97.8%. Besides, the growth with M14 melanoma was 101%; in the test with HCT-15 colon, 99.4%.
In the case of `CCOC(=O)N/N=C\C(C)=N\NC(=O)OCC`, the growth in the test on NCI-H23 lung is 101%; with NCI-H226 lung, 119%; with NCI-H322M lung it was 89.5%; with HOP-62 NSCLC it was 96.3%; in the test on NCI-H460 lung it was 102%; in the test on NCI-H522 lung, 89.2%. For the same compound, the growth with A549/ATCC NSCLC was 92.6%; in the test on 786-0 renal it was 101%; in the test on COLO 205 colon it was 114%; with DU-145 prostate, 106%; in the test on K-562 leukemia, 98.7%; with MALME-3M melanoma, 84.5%. For the same compound, the growth is 111% in the test with MDA-MB-231 breast; 125% in the test with RXF 393 renal; 105% in the test with SF-268 CNS; 90.9% in the test with SF-295 CNS; 99.9% with SF-539 CNS; 92.6% in the test with UACC-257 melanoma. Moreover, the growth was 100% in the test with M14 melanoma and 99.5% with HCT-15 colon.

The values above are taken from PubChem BioAssay (NCI).
